Experimental data from PubChem BioAssay (NCATS).
Where “and” joins values, the source holds several entries; their conditions need not be identical. Equal values may be shown once. Records with an inconclusive call do not appear. Calls of active or inactive are those of the source. Unless noted, the call rests on the fitted dose curve; in most records, active means well fitted curve in the direction sought with a large enough effect; inconclusive means small, poorly fitted or top-dose-only effect, or another doubt; inactive means no such curve, though single readings can be large; an effect the other way counts as inactive or inconclusive.

Experiments:
[1] = target: Cytochrome P450 2C9 (Homo sapiens) (UniProt P11712); experiment: qHTS Assay for Inhibitors and Substrates of Cytochrome P450 2C9 (AID 883); further: potency means the concentration at half of the fitted maximal effect; nearly all actives have a fitted effect of over 60% in size
Chain of Cytochrome P450 2C9 (Homo sapiens) (P11712 whole entry, looked up): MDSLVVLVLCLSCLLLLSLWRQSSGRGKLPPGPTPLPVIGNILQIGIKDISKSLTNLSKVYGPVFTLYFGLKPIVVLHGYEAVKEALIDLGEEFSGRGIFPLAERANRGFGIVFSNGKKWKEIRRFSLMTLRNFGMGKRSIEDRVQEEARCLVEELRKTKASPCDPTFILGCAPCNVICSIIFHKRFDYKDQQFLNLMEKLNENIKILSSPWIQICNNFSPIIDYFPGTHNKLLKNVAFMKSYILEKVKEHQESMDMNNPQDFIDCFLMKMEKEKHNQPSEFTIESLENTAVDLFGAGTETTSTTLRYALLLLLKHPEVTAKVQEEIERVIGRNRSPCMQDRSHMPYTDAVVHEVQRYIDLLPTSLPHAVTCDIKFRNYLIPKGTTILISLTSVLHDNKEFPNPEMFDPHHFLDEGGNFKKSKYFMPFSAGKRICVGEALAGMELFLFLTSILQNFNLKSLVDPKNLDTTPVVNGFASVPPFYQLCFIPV
Outline: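 Luminescent read-out of deoxyluciferin hydroxylation, normalized to 57uM sulphaphenazole (AC100). Reaction: 10nM enzyme, 100uM Luciferin-H (equal to KM), 25mM KPO4, 10 min compound preincubation, then 60 min with NADPH regeneration, both at 37C.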

[2] = target: Cytochrome P450 3A4 (Homo sapiens) (UniProt P08684); experiment: qHTS Assay for Inhibitors and Substrates of Cytochrome P450 3A4 (AID 884); further: potency means the concentration at half of the fitted maximal effect; nearly all actives have a fitted effect of over 50% in size
Chain of Cytochrome P450 3A4 (Homo sapiens) (P08684 whole entry, looked up): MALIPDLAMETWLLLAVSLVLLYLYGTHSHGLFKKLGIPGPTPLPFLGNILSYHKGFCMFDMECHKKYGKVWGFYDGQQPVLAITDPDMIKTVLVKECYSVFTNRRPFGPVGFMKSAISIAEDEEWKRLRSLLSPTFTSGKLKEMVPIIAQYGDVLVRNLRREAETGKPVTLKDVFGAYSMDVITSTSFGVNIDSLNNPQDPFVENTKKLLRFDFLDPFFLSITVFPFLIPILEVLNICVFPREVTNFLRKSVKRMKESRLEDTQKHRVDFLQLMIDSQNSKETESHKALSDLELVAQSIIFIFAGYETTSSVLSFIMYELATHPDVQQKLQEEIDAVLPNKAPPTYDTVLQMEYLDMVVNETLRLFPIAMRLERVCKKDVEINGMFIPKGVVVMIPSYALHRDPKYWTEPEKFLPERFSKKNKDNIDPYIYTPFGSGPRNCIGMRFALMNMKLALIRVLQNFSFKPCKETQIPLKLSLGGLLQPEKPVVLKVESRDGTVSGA
Outline: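 20 nM human CYP3A4 with 25 uM Luciferin-PPXE (at KM) in 200 mM KPO4, preincubated 10 min with compound; NADPH regeneration started a 60 min RT reaction. Luciferin detected by luminescence, normalized to 57 uM ketoconazole as full inhibition.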

[3] = target: Cytochrome P450 3A4 (Homo sapiens) (UniProt P08684); experiment: qHTS Assay for Activators of Cytochrome P450 3A4 (AID 885); further: nearly all actives have a fitted effect of over 65% in size
Outline: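 Signal was normalized against complete inhibition by 57 uM ketoconazole. The reaction used 20nM CYP3A4 with 25uM Luciferin-PPXE, 10-min compound preincubation and a 60-min NADPH-supported step at RT.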

[4] = target: Cytochrome P450 2D6 (Homo sapiens) (UniProt P10635); experiment: qHTS Assay for Inhibitors and Substrates of Cytochrome P450 2D6 (AID 891); further: potency means the concentration at half of the fitted maximal effect; nearly all actives have a fitted effect of over 60% in size
Chain of Cytochrome P450 2D6 (Homo sapiens) (P10635 whole entry, looked up): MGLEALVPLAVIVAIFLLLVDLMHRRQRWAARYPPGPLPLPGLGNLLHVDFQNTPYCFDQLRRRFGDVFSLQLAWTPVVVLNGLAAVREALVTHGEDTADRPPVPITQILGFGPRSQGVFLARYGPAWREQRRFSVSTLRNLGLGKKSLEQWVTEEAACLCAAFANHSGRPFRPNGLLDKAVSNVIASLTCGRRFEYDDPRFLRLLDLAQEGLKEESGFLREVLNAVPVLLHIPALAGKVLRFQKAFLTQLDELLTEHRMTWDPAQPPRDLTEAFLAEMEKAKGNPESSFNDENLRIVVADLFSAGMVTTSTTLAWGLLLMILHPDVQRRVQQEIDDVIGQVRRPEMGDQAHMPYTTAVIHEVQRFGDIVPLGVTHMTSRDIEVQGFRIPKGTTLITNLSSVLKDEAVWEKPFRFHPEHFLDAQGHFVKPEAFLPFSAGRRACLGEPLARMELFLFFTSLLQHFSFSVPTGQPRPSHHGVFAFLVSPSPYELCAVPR
Outline: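 Human CYP2D6 (5 nM) with 30 uM Luciferin-ME EGE (at Km) in 100 mM KPO4, compound preincubated 10 min, then NADPH regeneration system for 60 min at room temperature. Luciferin read by luminescence; normalized to 1.43 uM quinidine.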

[5] = target: Cytochrome P450 2C19 (Homo sapiens) (UniProt P33261); experiment: qHTS Assay for Inhibitors and Substrates of Cytochrome P450 2C19 (AID 899); further: potency means the concentration at half of the fitted maximal effect; nearly all actives have a fitted effect of over 60% in size
Outline: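 Luminescence readout of luciferin formed from 10uM Luciferin-H EGE (KM level) by 5 nM CYP2C19 in 50mM KPO4. 60 min NADPH-driven reaction at 37C after 10 min compound preincubation; data scaled to 57uM ketoconazole inhibition.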

[6] = qHTS Assay for Identification of Small Molecule Antagonists for Thrombopoietin (TPO) Signaling Pathway (AID 918); conditions: TPO-dependent cell signaling reporter, antagonist mode; further: potency means the concentration at half of the fitted maximal effect; nearly all actives have a fitted effect of over 60% in size
Outline: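 First, Ba/F3 reporter cells expressing human TPO receptor were held overnight without IL-3. Next, compound and 26 pM TPO were added. After 24 hrs incubation at 37 C, luciferase luminescence under the Glycoprotein IIb promoter was recorded.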

[7] = target: Alpha-galactosidase (Coffea arabica) (UniProt Q42656); experiment: Counterscreen for Glucocerebrosidase Inhibitors: qHTS Assay for Coffee Bean alpha-Galactosidase at pH 4.5 (AID 957);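 further: plate controls were enzyme alone for no effect and no enzyme for full effect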
Chain of Alpha-galactosidase (Coffea arabica) (Q42656 whole entry, looked up): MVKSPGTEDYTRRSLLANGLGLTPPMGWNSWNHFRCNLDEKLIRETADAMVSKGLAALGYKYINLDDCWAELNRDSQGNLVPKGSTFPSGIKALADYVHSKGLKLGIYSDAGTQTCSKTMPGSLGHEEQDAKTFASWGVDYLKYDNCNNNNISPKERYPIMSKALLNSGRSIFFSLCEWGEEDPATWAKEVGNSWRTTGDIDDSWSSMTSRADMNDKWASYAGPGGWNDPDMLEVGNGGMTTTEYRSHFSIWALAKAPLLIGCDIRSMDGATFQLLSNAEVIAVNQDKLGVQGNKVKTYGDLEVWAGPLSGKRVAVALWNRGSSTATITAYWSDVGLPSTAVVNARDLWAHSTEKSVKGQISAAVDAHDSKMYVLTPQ
Outline: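 AC50 values derive from Hill-equation modeling of concentration-response data, normalized to no-enzyme and full-activity controls. The pH 4.5 citrate assay used 2 nM coffee bean enzyme and 80 uM fluorogenic substrate for 20 min.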

[8] = target: Alpha-galactosidase (Coffea arabica) (UniProt Q42656); experiment: Counterscreen for Glucocerebrosidase Inhibitors: qHTS Assay for Coffee Bean alpha-Galactosidase at pH 5.9 (AID 998);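 further: plate controls were uninhibited enzyme for no effect and no-enzyme basal signal for full effect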
Outline: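 Compounds were titrated from 0.7 nM to 77 uM against green coffee bean alpha-galactosidase (2 nM) using 80 uM fluorogenic 4-methylumbelliferyl substrate. After 20 min at room temperature, reactions were stopped at pH 10 and read by fluorescence.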

[9] = Counterscreen for APE1 Inhibitors: Fluorescent Dye Displacement Validation Assay (AID 1707); further: potency means the concentration at half of the fitted maximal effect
Outline: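 Compounds are scored by their ability to displace Thiazole Orange (250 nM) from a 50 nM TAMRA-tagged duplex bearing a tetrahydrofuran abasic site. Buffer is 50 mM Tris-HCl pH7.5, 50mM NaCl, 2 mM MgCl2, 0.01% Tween-20.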

[10] = qHTS for differential inhibitors of proliferation of Plasmodium falciparum line 7G8 (AID 1815);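 further: potency means the concentration at half of the fitted maximal effect; parasite growth measured after three days of incubation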
[11] = qHTS for differential inhibitors of proliferation of Plasmodium falciparum line W2 (AID 1883); conditions: Potency: Plasmodium falciparum W2 proliferation inhibition;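 further: potency means the concentration at half of the fitted maximal effect; parasites grown with compound for 72 h before lysis and staining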
[12] = Validation screen for inhibitors of Lassa infection (AID 463096; calls by dose curve; further: on the % scale 0 is the no-effect control and ±100 the full control effect)
[13] = target: DNA polymerase III PolC-type (Bacillus subtilis (strain 168)) (UniProt P13267); experiment: qHTS Validation Assay for the Inhibitors of DNA Replication in Gram-Positive Bacteria (AID 485295); further: potency means the concentration at half of the fitted maximal effect
Outline: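 First, compound is mixed with the reconstituted replication complex and held at room temperature. Next, circular single-stranded M13Gori with nucleotides starts synthesis. Finally, PicoGreen in EDTA halts the reaction and stains double-stranded product for fluorescence reading.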

[14] = target: M-phase phosphoprotein 8 (Homo sapiens) (UniProt Q99549); experiment: qHTS Validation Assay for Inhibitors for MPP8 Chromodomain Interactions with Methylated Histone Tails (AID 488949); further: potency means the concentration at half of the fitted maximal effect; nearly all actives have a fitted effect of over 55% in size
Chain of M-phase phosphoprotein 8 (Homo sapiens) (Q99549 whole entry, looked up): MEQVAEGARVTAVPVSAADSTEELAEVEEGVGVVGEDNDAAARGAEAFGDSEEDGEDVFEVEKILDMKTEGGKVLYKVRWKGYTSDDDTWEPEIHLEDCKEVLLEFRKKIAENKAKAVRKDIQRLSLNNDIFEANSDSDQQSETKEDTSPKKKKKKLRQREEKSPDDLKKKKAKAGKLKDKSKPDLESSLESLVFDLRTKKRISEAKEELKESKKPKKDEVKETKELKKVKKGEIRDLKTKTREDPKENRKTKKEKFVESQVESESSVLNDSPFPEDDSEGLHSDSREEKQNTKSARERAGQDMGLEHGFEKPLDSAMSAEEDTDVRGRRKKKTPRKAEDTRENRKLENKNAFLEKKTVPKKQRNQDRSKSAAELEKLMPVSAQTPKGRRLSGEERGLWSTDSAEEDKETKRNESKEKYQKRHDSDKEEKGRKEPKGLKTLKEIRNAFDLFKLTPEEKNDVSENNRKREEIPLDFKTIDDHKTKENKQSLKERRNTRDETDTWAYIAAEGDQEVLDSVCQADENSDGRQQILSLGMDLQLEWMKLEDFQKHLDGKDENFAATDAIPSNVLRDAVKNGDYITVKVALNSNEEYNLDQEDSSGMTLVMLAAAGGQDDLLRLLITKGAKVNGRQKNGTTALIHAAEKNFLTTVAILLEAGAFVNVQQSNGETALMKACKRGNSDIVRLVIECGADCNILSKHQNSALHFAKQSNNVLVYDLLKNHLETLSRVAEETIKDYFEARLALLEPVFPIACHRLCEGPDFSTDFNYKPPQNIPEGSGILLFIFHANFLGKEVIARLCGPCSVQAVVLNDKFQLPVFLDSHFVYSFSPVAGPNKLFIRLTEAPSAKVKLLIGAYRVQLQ
Outline: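 50 nM MPP8 + 50 nM b-H3K9me3 peptide, PBS pH 7.4/0.01% Tween-20, 30 min RT; + cpd 30 min RT; + AlphaScreen donor/Ni-chelate acceptor beads 10 ug/mL final, 30 min dark; luminescence read.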

[15] = target: Chromobox protein homolog 1 (Homo sapiens) (UniProt P83916); experiment: qHTS Validation Assay for Inhibitors of HP1-beta Chromodomain Interactions with Methylated Histone Tails (AID 488953); further: potency means the concentration at half of the fitted maximal effect; nearly all actives have a fitted effect of over 50% in size
Chain of Chromobox protein homolog 1 (Homo sapiens) (P83916 whole entry, looked up): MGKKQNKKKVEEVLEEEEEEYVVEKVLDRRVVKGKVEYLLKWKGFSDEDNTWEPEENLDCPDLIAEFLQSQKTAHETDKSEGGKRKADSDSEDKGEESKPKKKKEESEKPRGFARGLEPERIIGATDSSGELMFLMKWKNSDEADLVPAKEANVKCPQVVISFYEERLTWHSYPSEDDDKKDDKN
Outline: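 Measured as loss of AlphaScreen luminescence from streptavidin donor and nickel acceptor beads (10 ug/mL final) bridging HP1-beta and biotin-H3(1-18)K9me3, each 50 nM. Compounds met the preassembled complex for 30 min at RT.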

[16] = qHTS assay for small molecule agonists of retinoid X receptor alpha signaling (AID 588544; calls by dose curve;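 on activation: 0% = DMSO basal wells and 100% = reference agonist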); conditions: HEK293T RXRa-UAS-bla, beta-lactamase reporter, 18 h; 530 nm emission
[17] = target: Retinoic acid receptor RXR-alpha (Homo sapiens) (UniProt P19793); experiment: as above
Chain of Retinoic acid receptor RXR-alpha (Homo sapiens) (P19793 whole entry, looked up): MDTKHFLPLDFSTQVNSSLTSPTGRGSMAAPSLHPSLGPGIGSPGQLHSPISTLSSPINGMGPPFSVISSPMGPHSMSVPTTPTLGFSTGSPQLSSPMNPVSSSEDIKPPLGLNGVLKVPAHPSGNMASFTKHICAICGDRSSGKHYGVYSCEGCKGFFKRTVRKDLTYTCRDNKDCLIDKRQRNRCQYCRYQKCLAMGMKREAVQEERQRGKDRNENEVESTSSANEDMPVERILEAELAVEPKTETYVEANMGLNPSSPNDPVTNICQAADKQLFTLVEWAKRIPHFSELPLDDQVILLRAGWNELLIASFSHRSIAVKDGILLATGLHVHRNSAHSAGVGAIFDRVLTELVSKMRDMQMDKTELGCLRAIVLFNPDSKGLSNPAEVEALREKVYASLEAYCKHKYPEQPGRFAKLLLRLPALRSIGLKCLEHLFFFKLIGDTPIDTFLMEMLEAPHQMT

[18] = target: Voltage-gated inwardly rectifying potassium channel KCNH2 (Homo sapiens) (UniProt Q12809); experiment: qHTS Assay for Small Molecule Inhibitors of the Human hERG Channel Activity (AID 588834);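 further: top concentration of the series differs between compounds; on the % scale 0 is the no-effect control and ±100 the full control effect; lower thallium flux fluorescence means stronger hERG block; nearly all actives have a fitted effect of over 50% in size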
Outline: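 hERG-BacMam U2OS, 2000 cells/well; 0.7X FluxOR loading 1 hr RT dark; cpd ~10 min 37 °C; stim buffer; FDSS fluorescence 2 min @ 1 s; AC50 Hill fit.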

[19] = qHTS assay for small molecule agonists of the antioxidant response element (ARE) signaling pathway (AID 651741; active means well fitted activation curve with a large enough effect in the signal ratio; the % refers to the signal ratio; further: potency means the concentration at half of the fitted maximal effect)
Outline: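 Seeding 2,000 ARE-bla HepG2 cells per well preceded a 5 h incubation at 37 C/5% CO2 and a 16 h compound exposure at 37 C. Beta-lactamase reporter activity was then quantified by fluorescence after 2 h with LiveBLAzer B/G FRET substrate.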

[20] = qHTS assay for small molecule activators of the p53 signaling pathway (AID 651743; active means well fitted activation curve with a large enough effect in the signal ratio, not every such curve was filed as active; the % refers to the signal ratio; further: potency means the concentration at half of the fitted maximal effect); conditions: HCT-116 p53RE-bla, beta-lactamase FRET ratio, 16 h; activation: stronger effect = higher value
Outline: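 Screen for p53 pathway agonists uses stably transfected p53RE-bla HCT-116 cells, 4,000 per well, treated 16 h at 37 C with compounds in DMSO.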

[21] = qHTS assay for small molecule disruptors of the mitochondrial membrane potential - 1 hr assay (AID 651754; calls by dose curve; further: potency means the concentration at half of the fitted maximal effect; nearly all actives have a fitted effect of over 35% in size)
Outline: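 Steps: seed HepG2 cells and let attach overnight; pin-transfer compound or vehicle; incubate 1 hr at 37C; add Mito-MPS dye for 30 min; read two-channel fluorescence for monomer and aggregate forms.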

[22] = qHTS assay for small molecule disruptors of the mitochondrial membrane potential - 5 hr assay (AID 651755; calls by dose curve; further: potency means the concentration at half of the fitted maximal effect; nearly all actives have a fitted effect of over 40% in size)
Outline: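 HepG2, 2,000 cells/well, overnight attach; cpd or DMSO 5 hr, 37C/5% CO2; Mito-MPS 30 min 37C; fluor 490/535 + 540/590 nm.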

[23] = qHTS assay to identify small molecules that stimulate interleukin-8 (IL-8) secretion (AID 651758; active means well fitted activation curve with a large enough effect in the signal ratio; the % refers to the signal ratio; further: potency means the concentration at half of the fitted maximal effect)
Outline: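 Secreted IL-8 measured by TR-FRET sandwich (cryptate and XL665 antibodies) from THP-1 cells exposed to compound overnight (16 hrs, 37 C).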

[24] = qHTS assay for environmental chemicals that activate the Aryl hydrocarbon Receptor (AhR) signaling pathway (AID 651777); conditions: 1A2-DRE human hepatoma cells, luciferase, 24 h; activation: stronger effect = higher value; further: potency means the concentration at half of the fitted maximal effect; nearly all actives have a fitted effect of over 15% in size
Outline: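 AhR activation is scored as a rise in luciferase from a stable DRE–CYP1A2 promoter construct in human hepatoma cells. Treatment lasts 24 hr at 37 C; detection uses One-Glo after 30 min at room temperature.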

[25] = target: Nuclear receptor ROR-gamma (Homo sapiens) (UniProt P51449); experiment: qHTS assay for small molecule antagonists of the retinoid-related orphan receptor gamma (ROR-gamma) signaling pathway (AID 651802)
Chain of Nuclear receptor ROR-gamma (Homo sapiens) (P51449 whole entry, looked up): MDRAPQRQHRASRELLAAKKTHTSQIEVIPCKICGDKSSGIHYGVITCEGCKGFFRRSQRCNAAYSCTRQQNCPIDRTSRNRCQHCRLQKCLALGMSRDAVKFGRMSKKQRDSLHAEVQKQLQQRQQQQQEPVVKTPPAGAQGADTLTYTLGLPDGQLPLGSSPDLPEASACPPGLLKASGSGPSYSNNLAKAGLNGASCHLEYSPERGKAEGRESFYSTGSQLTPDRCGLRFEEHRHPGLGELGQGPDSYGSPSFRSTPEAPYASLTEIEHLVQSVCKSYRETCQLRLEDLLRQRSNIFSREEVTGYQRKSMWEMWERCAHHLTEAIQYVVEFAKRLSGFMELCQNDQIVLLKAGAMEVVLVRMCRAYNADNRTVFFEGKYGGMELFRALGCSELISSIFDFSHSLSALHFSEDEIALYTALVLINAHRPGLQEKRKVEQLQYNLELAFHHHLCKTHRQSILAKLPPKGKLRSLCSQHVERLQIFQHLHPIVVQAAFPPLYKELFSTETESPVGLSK
Outline: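 Antagonism is scored as a fall in luminescence from a RORE-luciferase reporter in CHO cells expressing ROR under a TET-inducible promoter, measured 16hr after doxycycline induction in the presence of compound.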

[26] = target: Arylsulfatase A (Homo sapiens) (UniProt P15289); experiment: qHTS screen for enhancers of Arylsulfatase A (ASA1): LOPAC Validation Assay (AID 720538); further: 0% is about no effect
Chain of Arylsulfatase A (Homo sapiens) (P15289 whole entry, looked up): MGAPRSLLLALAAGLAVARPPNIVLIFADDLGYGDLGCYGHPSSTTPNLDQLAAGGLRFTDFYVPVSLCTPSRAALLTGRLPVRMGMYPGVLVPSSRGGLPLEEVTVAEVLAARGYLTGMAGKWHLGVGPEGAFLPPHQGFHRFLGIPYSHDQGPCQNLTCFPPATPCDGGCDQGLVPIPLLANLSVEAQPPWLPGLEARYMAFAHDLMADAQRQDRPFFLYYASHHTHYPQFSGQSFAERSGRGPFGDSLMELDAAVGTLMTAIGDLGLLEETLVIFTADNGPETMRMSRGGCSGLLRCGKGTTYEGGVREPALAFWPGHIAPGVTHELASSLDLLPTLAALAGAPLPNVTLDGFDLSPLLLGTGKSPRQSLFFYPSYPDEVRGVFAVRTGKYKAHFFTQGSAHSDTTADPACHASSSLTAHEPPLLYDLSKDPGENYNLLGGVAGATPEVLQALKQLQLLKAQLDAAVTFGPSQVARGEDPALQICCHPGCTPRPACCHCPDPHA
Outline: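 MLD patient fibroblasts (SV40, ASA-I179S), 1536-well; adhere 6 hrs; cpd 48h, 37 degree C, 5% CO2; pNCS 0.5mM final in lysis buffer, 14h RT; stop 1N NaOH final; fluor. Ex525/Em598.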

[27] = qHTS profiling of the MIPE4 collection as inhibitors of Plasmodium falciparum (3D7) proliferation (AID 743344; call rule not given here;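 further: scaled between DMSO vehicle wells and 0.29 µM artemisinin as full inhibition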); conditions: P. falciparum 3D7 in erythrocytes, SYBR Green DNA fluorescence, 72 h; at 28.5 µM (top of the series) unless noted
Outline: (§1)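 Erythrocytes infected with P. falciparum (0.3% parasitemia, 2.5% hematocrit) incubated with compounds 72 h at 37 C, 5% CO2. Lysis with saponin/Triton buffer containing SYBR Green I, overnight at room temperature in the dark; DNA fluorescence (485/535 nm) normalised to 0.29 uM artemisinin and DMSO.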

[28] = qHTS profiling of the MIPE4 collection as inhibitors of Plasmodium falciparum (DD2) proliferation (AID 743345; call rule not given here); conditions: P. falciparum Dd2 in erythrocytes, SYBR Green DNA, 72 h; at 28.5 µM (top of the series) unless noted
Outline: as §1

[29] = qHTS for Inhibitors of the Functional Ribonucleoprotein Complex (vRNP) of Lassa (LASV) Arenavirus: LASV Primary Screen - GLuc reporter signal (AID 1347082; calls by dose curve; tested in HEK293 reporter line)
[30] = qHTS for Inhibitors of the Functional Ribonucleoprotein Complex (vRNP) of Lassa (LASV) Arenavirus: Viability assay - alamar blue signal for LASV Primary Screen (AID 1347083; calls by dose curve; tested in HEK293 reporter line; further: on the % scale 0 is the no-effect control and ±100 the full control effect; nearly all actives have a fitted effect of over 80% in size)
[31] = qHTS for Inhibitors of the Functional Ribonucleoprotein Complex (vRNP) of Lymphocytic Choriomeningitis Arenaviruses (LCMV): Viability assay - alamar blue signal for LCMV Primary Screen (AID 1347085; calls by dose curve; tested in HEK293 reporter line; further: on the % scale 0 is the no-effect control and ±100 the full control effect; nearly all actives have a fitted effect of over 80% in size)
[32] = target: Nucleoprotein (Lymphocytic choriomeningitis virus (strain Armstrong)) (UniProt P09992); experiment: qHTS for Inhibitors of the Functional Ribonucleoprotein Complex (vRNP) of Lymphocytic Choriomeningitis Arenaviruses (LCMV): LCMV Primary Screen - GLuc reporter signal (AID 1347086; calls by dose curve; further: on the % scale 0 is the no-effect control and ±100 the full control effect; nearly all actives have a fitted effect of over 70% in size)
Chain of Nucleoprotein (Lymphocytic choriomeningitis virus (strain Armstrong)) (P09992 whole entry, looked up): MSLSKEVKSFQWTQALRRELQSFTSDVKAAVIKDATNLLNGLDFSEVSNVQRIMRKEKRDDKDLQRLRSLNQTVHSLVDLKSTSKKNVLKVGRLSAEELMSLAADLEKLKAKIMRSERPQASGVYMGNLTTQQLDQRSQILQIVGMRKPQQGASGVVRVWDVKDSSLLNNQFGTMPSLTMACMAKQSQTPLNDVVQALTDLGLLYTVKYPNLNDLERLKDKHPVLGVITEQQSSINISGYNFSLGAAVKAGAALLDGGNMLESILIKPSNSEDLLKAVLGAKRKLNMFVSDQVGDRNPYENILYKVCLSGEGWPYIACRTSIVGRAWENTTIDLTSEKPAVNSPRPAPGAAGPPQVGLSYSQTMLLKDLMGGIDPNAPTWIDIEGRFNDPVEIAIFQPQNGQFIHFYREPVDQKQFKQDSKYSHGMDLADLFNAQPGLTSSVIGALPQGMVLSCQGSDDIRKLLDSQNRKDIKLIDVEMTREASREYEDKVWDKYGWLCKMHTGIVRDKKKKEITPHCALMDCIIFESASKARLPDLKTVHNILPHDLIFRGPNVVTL

[33] = Cytotoxicity counterscreen for inhibitors of SARS-CoV-2 cell entry (AID 1645845; calls by dose curve; further: nearly all actives have a fitted effect of over 50% in size)
Outline: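 48 h compound treatment (after 1 h preincubation), HEK293-ACE2 cells, 37 C/5% CO2; ATP luminescence endpoint; normalized to cell wells and media blanks.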

[34] = Primary qHTS to identify inhibitors of SARS-CoV-2 cell entry (AID 1645846; calls by dose curve; further: nearly all actives have a fitted effect of over 45% in size); conditions: activity change, negative = inhibition: at 57.1 µM (top of the series) unless noted
Outline: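 Inhibition of spike-mediated entry was scored in human ACE2-transfected Expi293F cells. Particles were MLV-pseudotyped with Wuhan-Hu-1 S carrying a 19-aa C-terminal deletion; signal was luciferase after two days, scaled between spike PP and fusion-protein-free PP.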

[35] = system: CRL-7250; experiment: qHTS assay to identify novel small-molecules to repurpose for Merkel cell carcinoma treatment (AID 1296009); conditions: MCC and control cell lines, CellTiter-Glo viability, 72 h; series mostly up to 92 µM; further: nearly all actives have a fitted effect of over 60% in size
Outline: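 After compound transfer in DMSO, plates were kept 72 hr at 37 degree celsius. Luminescent ATP signal from CellTiter-Glo served as viability measure, normalized against DMSO and no-cell controls.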

For `Cc1cc(O)c2c(c1)C(=O)c1cc(O)cc(O)c1C2=O`, the Potency [1] was 7.94 µM (active), the Potency [2] was 10 µM (active) and the Potency [3] was “inactive”. For the same molecule, the Potency [4] was 12.6 µM (active), the Potency [5] was 7.94 µM (active) and the Potency [6] was 12.6 µM (active). The outcome [7] was “inactive”, the outcome [8] was “inactive” and the Potency [9] was 28.2 µM (active). For the same molecule, the Potency [10] was 11.2 µM (active), the Potency [11] was 14.1 µM (active) and the Potency [12] was “inactive”. For the same molecule, the Potency [13] was 23.8 µM (active), the Potency [14] was 10.6 µM (active) and the Potency [15] was 22.4 µM (active). For the same molecule, the max response [16] was 21.4%, the outcome [17] was “inactive” and the Potency [18] was “inactive”. The Potency [19] was 9.69 µM (active) and 18.8 µM (active), the Potency [20] was 15.8 µM (active) and 22.4 µM (active) and the Potency [21] was 2.98 µM (active). For the same molecule, the Potency [22] was 3.76 µM (active), the Potency [23] was 66.8 µM (active) and the Potency [24] was 44.7 µM (active). For the same molecule, the Potency [25] was 42.2 µM (active), the Potency [26] was “inactive” and the parasite growth, % of DMSO control [27] was 76.8%. The parasite growth remaining, % of DMSO control (lower = more inhibition) [28] was 90.9%, the Potency [29] was “inactive” and the Potency [30] was “inactive”. The Potency [31] was “inactive”, the Potency [32] was “inactive” and the Potency [33] was “inactive”. The activity change, negative = inhibition [34] was 3.76% and the Potency [35] was “inactive”.
